Test results taken from PubChem BioAssay (NCATS).
Results filed as inconclusive are left out. Calls of active or inactive are those of the source. Calls come from the whole dose curve; as a rule, active = well fitted curve in the direction sought with a large enough effect; inconclusive = small, poorly fitted or top-dose-only effect, or another doubt; inactive = no such curve, though single readings can be large; an effect the other way counts as inactive or inconclusive.

What was measured:
[1] = qHTS of pediatric cancer cell lines to identify multiple opportunities for drug repurposing: Primary screen for RD cells (AID 1347104); conditions: RD rhabdomyosarcoma viability, CellTiter-Glo luminescence, 48 h; series mostly up to 46 µM; note: nearly all actives have a fitted effect of over 55% in size; note: potency is the fitted concentration of half-maximal effect
Summary of the method: (§1)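 Primary screen of approved and investigational compounds on cells in growth media at 37 degrees C, 5% CO2. MIPE set at 11-point and NPC set at 8-point dilutions; viability scored by ATP-based luminescence at 48 hours.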

[2] = qHTS of pediatric cancer cell lines to identify multiple opportunities for drug repurposing: Primary screen for control Hh wild type fibroblast cells (AID 1347106); conditions: Hh wild-type fibroblast viability, CellTiter-Glo luminescence, 48 h; series mostly up to 46 µM; note: nearly all actives have a fitted effect of over 55% in size; note: potency is the fitted concentration of half-maximal effect
Summary of the method: (§2)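 Cells (500-1,000/well) in growth media were settled 5 h at 37 degrees C, then given compounds for 48 h. Viability was read as CellTiter-Glo luminescence. Primary runs used MIPE at 11 points (0.78 nM-46 µM) and NPC at 8 points (0.59 nM-46 µM); follow-ups used 11 points.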

[3] = qHTS of pediatric cancer cell lines to identify multiple opportunities for drug repurposing: Primary screen for Rh30 cells (AID 1347107); conditions: Rh30 rhabdomyosarcoma viability, CellTiter-Glo luminescence, 48 h; series mostly up to 46 µM; note: nearly all actives have a fitted effect of over 75% in size
Summary of the method: as §2

[4] = qHTS of pediatric cancer cell lines to identify multiple opportunities for drug repurposing: Confirmatory screen for A673 cells (AID 1347110); conditions: A673 Ewing sarcoma cell viability; series mostly up to 45.9 µM;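 note: cells exposed to compound for 48 h before the viability read; nearly all actives have a fitted effect of over 65% in size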; note: potency is the fitted concentration of half-maximal effect
Summary of the method: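 A673 cells at 500-1,000 cells/well were dosed 5 h after plating, in dilution series up to 46 uM final; primary runs used 8 or 11 points and confirmatory runs used 11 points. Viability was read by CellTiter-Glo luminescence after 48 h, against DMSO and 2.3 uM bortezomib controls.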

[5] = qHTS of pediatric cancer cell lines to identify multiple opportunities for drug repurposing: Confirmatory screen for TC32 cells (AID 1347118); conditions: TC32 Ewing sarcoma cells viability qHTS; series mostly up to 45.9 µM;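 note: cells exposed to compound for 48 h before the read; nearly all actives have a fitted effect of over 65% in size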; note: potency is the fitted concentration of half-maximal effect
Summary of the method: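 qHTS, TC32, 48 h drug treatment, CellTiter-Glo luminescence as a proxy for metabolically active cells; primary top concentration 46 µM (MIPE 11-pt, NPC 8-pt); confirmatory 11-pt.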

[6] = qHTS of pediatric cancer cell lines to identify multiple opportunities for drug repurposing: Confirmatory screen for control Hh wild type fibroblast cells (AID 1347121); conditions: viability qHTS; series mostly up to 45.9 µM; note: nearly all actives have a fitted effect of over 70% in size
Summary of the method: as §2

[7] = qHTS of pediatric cancer cell lines to identify multiple opportunities for drug repurposing: Confirmatory screen for Rh41 cells (AID 1347123); conditions: Rh41 rhabdomyosarcoma cells, viability/cytotoxicity qHTS; series mostly up to 45.9 µM;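 note: 48 h compound exposure; nearly all actives have a fitted effect of over 60% in size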; note: potency is the fitted concentration of half-maximal effect
Summary of the method: as §2

[8] = qHTS of pediatric cancer cell lines to identify multiple opportunities for drug repurposing: Primary screen for MG 63 (6-TG R) cells (AID 1347105); conditions: MG 63 (6-TG R) viability, CellTiter-Glo, 48 h; series mostly up to 46 µM; note: nearly all actives have a fitted effect of over 50% in size; note: potency is the fitted concentration of half-maximal effect
Summary of the method: as §1

[9] = qHTS of pediatric cancer cell lines to identify multiple opportunities for drug repurposing: Primary screen for Rh41 cells (AID 1347108); conditions: Rh41 rhabdomyosarcoma viability, CellTiter-Glo luminescence, 48 h; series mostly up to 46 µM;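 note: luminescence drop marks cytotoxic hits; nearly all actives have a fitted effect of over 70% in size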
Summary of the method: as §1

[10] = qHTS of pediatric cancer cell lines to identify multiple opportunities for drug repurposing: Confirmatory screen for SK-N-MC cells (AID 1347111); conditions: SK-N-MC cell viability; series mostly up to 45.9 µM;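 note: cells exposed to compound for 48 h before the readout; nearly all actives have a fitted effect of over 70% in size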; note: potency is the fitted concentration of half-maximal effect
Summary of the method: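 Metabolically active cells were quantified by ATP-dependent luminescence (CellTiter-Glo, 15 min at room temperature) following 48 h treatment. Cells had been plated at 500-1,000 per well and settled for 5 h beforehand.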

[11] = qHTS of pediatric cancer cell lines to identify multiple opportunities for drug repurposing: Confirmatory screen for BT-12 cells (AID 1347112); conditions: BT-12 rhabdoid tumor cells, viability; series mostly up to 45.9 µM; note: nearly all actives have a fitted effect of over 55% in size
Summary of the method: as §2

[12] = qHTS of pediatric cancer cell lines to identify multiple opportunities for drug repurposing: Confirmatory screen for DAOY cells (AID 1347114); conditions: DAOY medulloblastoma cells viability, cytotoxicity qHTS; series mostly up to 45.9 µM; note: nearly all actives have a fitted effect of over 65% in size
Summary of the method: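 Viability measured as metabolically active cells via CellTiter-Glo luminescence following 48 hours of compound exposure, 11-point dilutions in confirmatory testing. 500-1,000 cells/well plated 5 hours before dosing; controls were DMSO and 2.3 µM bortezomib.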

[13] = qHTS of pediatric cancer cell lines to identify multiple opportunities for drug repurposing: Confirmatory screen for NB-EBc1 cells (AID 1347115); conditions: NB-EBc1 neuroblastoma cells, viability (cytotoxicity); series mostly up to 45.9 µM;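 note: cells exposed to compound for 48 h before the viability read; nearly all actives have a fitted effect of over 45% in size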; note: potency is the fitted concentration of half-maximal effect
Summary of the method: as §2

[14] = qHTS of pediatric cancer cell lines to identify multiple opportunities for drug repurposing: Confirmatory screen for BT-37 cells (AID 1347117); conditions: BT-37 pediatric cancer cells, viability; series mostly up to 45.9 µM; note: nearly all actives have a fitted effect of over 55% in size
Summary of the method: as §2

[15] = qHTS of pediatric cancer cell lines to identify multiple opportunities for drug repurposing: Confirmatory screen for U-2 OS cells (AID 1347122); conditions: U-2 OS osteosarcoma cell viability; series mostly up to 45.9 µM; note: nearly all actives have a fitted effect of over 65% in size
Summary of the method: as §2

[16] = qHTS of pediatric cancer cell lines to identify multiple opportunities for drug repurposing: Confirmatory screen for RD cells (AID 1347124); conditions: RD rhabdomyosarcoma cell viability; series mostly up to 45.9 µM; note: potency is the fitted concentration of half-maximal effect
Summary of the method: as §2

[17] = qHTS of pediatric cancer cell lines to identify multiple opportunities for drug repurposing: Confirmatory screen for Rh18 cells (AID 1347125); conditions: Rh18 rhabdomyosarcoma cells, viability; series mostly up to 45.9 µM; note: nearly all actives have a fitted effect of over 55% in size
Summary of the method: as §2

[18] = qHTS of pediatric cancer cell lines to identify multiple opportunities for drug repurposing: Confirmatory screen for NB1643 cells (AID 1347109); conditions: NB1643 neuroblastoma cell viability; series mostly up to 45.9 µM; note: nearly all actives have a fitted effect of over 45% in size; note: potency is the fitted concentration of half-maximal effect
Summary of the method: as §2

[19] = qHTS of pediatric cancer cell lines to identify multiple opportunities for drug repurposing: Confirmatory screen for MG 63 (6-TG R) cells (AID 1347119); conditions: MG-63 (6-TG resistant) osteosarcoma viability; series mostly up to 45.9 µM; note: nearly all actives have a fitted effect of over 55% in size
Summary of the method: as §2

Measured: Potency

S=C(SSC(=S)N1CCCCC1)N1CCCCC1
active: [1] 29.9 nM | [2] 1060 nM | [4] 10400 nM | [5] 2610 nM | [7] 329 nM
inactive: [3] | [6]

CCOP(=O)(NC(C)C)Oc1ccc(SC)c(C)c1 (stereo not given)
inactive: [1] | [8] | [2] | [3] | [9]

CC1(C)CC/C(=C/c2ccc(Cl)cc2)C1(O)Cn1cncn1 (stereo not given)
inactive: [1] | [2] | [3] | [9]

COc1ccc2c(c1)[C@]13CCCCC1C(C2)N(C)CC3 (stereo not given in full)
inactive: [1] | [8] | [2] | [3] | [9]

C[C@@H]1CC[C@H]2[C@@H](C)C(=O)O[C@@H]3O[C@@]4(C)CC[C@H]1[C@]32OO4
inactive: [2]

C[C@]12CCC(=O)C(O)=C1CC[C@@H]1[C@H]3CCC(=O)[C@@]3(C)CC[C@@H]12
inactive: [1] | [8] | [2] | [3]

COc1ccc(CC2NCCc3cc(OC)c(OC)cc32)cc1OC (stereo not given)
inactive: [1] | [8] | [2] | [3] | [9]

O=C(O)CCCOc1ccc(Cl)cc1Cl
active: [10] 43400 nM | [13] 19400 nM
inactive: [1] | [8] | [2] | [3] | [9] | [4] | [11] | [12] | [14] | [6] | [15] | [16] | [17]

O=C(N[C@H]1CN2CCC1CC2)c1ccc(Cl)cc1
active: [1] 26400 nM | [18] 16500 nM | [4] 1650 nM | [10] 1170 nM | [5] 1650 nM | [16] 414 nM
inactive: [11] | [12] | [13] | [14] | [6] | [17]

CCC(=O)OC1CCC2C3CCC4=CC(=O)CC[C@@]4(C)C3CC[C@]12C (stereo not given in full)
inactive: [1] | [8] | [2] | [3] | [9] | [18] | [4] | [11] | [12] | [13] | [14] | [19] | [6] | [15] | [16] | [17]

O=[N+]([O-])c1c2ccccc2cc2ccccc12
inactive: [8] | [2] | [3]

O=C(Nc1ccccc1-c1ccc(Cl)cc1)c1cccnc1Cl
inactive: [1] | [8] | [2] | [3] | [9]

O=C1C=CC[C@@H]2[C@H]3CCCN4CCC[C@@H](CN12)[C@@H]34
inactive: [2]

O=C(NCC1CCOCC1)c1cnc(Nc2ccc(Cl)cc2Cl)nc1C(F)(F)F
inactive: [2] | [3]
active: [8] 29600 nM

CC(C)[C@H]1C(=O)N[C@H](CO)Cc2c[nH]c3cccc(c23)N1C
inactive: [1] | [3] | [9]

CN(C)NC(=O)CCC(=O)O
inactive: [1] | [8] | [3]

CCN(CC)C(=O)c1ccc(C2=CC3(CCNCC3)Oc3cccc(O)c32)cc1
inactive: [8] | [2] | [3] | [9]

N=c1c2c(-c3ccccc3)c(-c3ccccc3)n(Cc3ccccc3)c2ncn1C1CCC(O)CC1 (stereo not given)
inactive: [2]

O=S(=O)(c1ccc(Cl)cc1)c1ccc(Cl)cc1
inactive: [1] | [8] | [2] | [3] | [9]

CC(C)(C)C(O)C(Oc1ccc(Cl)cc1)n1cncn1 (stereo not given)
inactive: [1] | [2] | [3] | [9] | [18] | [4] | [10] | [11] | [12] | [13] | [14] | [5] | [19] | [6] | [15] | [7] | [16] | [17]
